EWS-Fli block: blocks EWS/Fli oncoprotein-driven transcription; actives 0.67% (n = 350,000); AID 651661; inhibition, % at 12.6 µM; A673 NR0B1-luciferase reporter, viability-normalised;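 active = mean inhibition of at least 50% after viability correction, with every replicate also passing that limit; inconclusive = mean reaches 50% but only one of two replicates passes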;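 also: firefly luciferase signal divided by Alamar Blue viability fluorescence both relative to DMSO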
MITF TRPM1 inh: MITF TRPM1 promoter inhibition in SK-MEL-5 cells; SK-MEL-5 TRPM1 promoter luciferase, 24 h; inhibition, % at 12.5 µM; actives 0.83% (n = 330,000); AID 488899;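 active = mean inhibition across replicates of 60% or more, whatever share of single replicates reaches that level; inconclusive = some that reach 60%, reason not given; inactive = mean inhibition across replicates below 60%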
PAX8 reporter: inhibitors of PAX8 transcriptional activity in RMG-I cells. RMG-I TPO-luciferase reporter, SteadyGlo, 24 h. inhibition, % at 12.6 µM. actives 1.2% (n = 360,000);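 active = mean replicate inhibition at least 60% with every replicate also reaching 60%; inconclusive = only one of the two criteria is met; inactive = mean below 60% and not all replicates reaching 60%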;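 also: luciferase light reporting Pax8 driven TPO promoter activity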
MITF act: MITF TRPM1 promoter activation in melanoma cells. AID 588334. SK-MEL-5 TRPM1-promoter luciferase, 24 h; % of positive control, neutral wells = 0. activation, % at 12.5 µM. actives 0.75% (n = 300,000);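 active = mean activation of at least 80% with every replicate also reaching 80%; inconclusive = mean reaches 80% but some replicate falls short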
esBAF inh: inhibitors of esBAF chromatin remodeling in mouse ES cells | Bmi1-luciferase knock-in reporter, 24 h; 100% = twice the neutral-well signal | reporter increase, % at 12.5 µM | actives 2% (n = 350,000) | AID 602393; in the data active = activation above about 40%; inconclusive = no clear call, values can overlap the other calls;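 also: a rise in the Bmi1 reporter signal indicates esBAF inhibition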
Wnt act: activators of Wnt/beta-catenin signaling; Wnt/beta-catenin reporter cell assay, activator, plate reader; activation, % at 9.35 µM; actives 1.2% (n = 300,000); in the data active = activation above about 30%, passing the limit was not always enough; inconclusive = no clear call, values can overlap the other calls
Numbers stand for hits; 0 = inactive; ? = inconclusive; - = no result given. Hits are enriched below; roughly 4% of the tested compounds scored in any of these assays.

SMILES | EWS-Fli block | MITF TRPM1 inh | PAX8 reporter | MITF act | esBAF inh | Wnt act
CCCN1C[C@@H](C)[C@@H](OC)CN(C)C(=O)c2cc(NC(=O)c3ccc(F)cc3)ccc2OC[C@@H]1C | 0 | - | - | - | 0 | -
CCn1c(C)cc(/C=C2/SC(=S)NC2=O)c1C | 78.7 | 0 | 0 | 0 | - | 0
Cc1ccc(OCC(=O)Nc2cccnc2Cl)cc1C | 0 | 0 | 0 | 87 | 0 | 0
C=CCn1cccc(C(=O)Nc2ccc(OC)cc2)c1=O | 0 | 0 | 0 | 0 | - | 0
COc1ccccc1C(=O)C1CCCN(C(=O)c2ccccc2C(C)=O)C1 (stereo not drawn) | 0 | 0 | 0 | 0 | 50 | 0
CCn1c(C)nc2cc(C(=O)N/N=C/c3ccccc3C)ccc21 | 0 | 0 | 0 | 0 | 0 | 0
COc1cc(OC)c(-c2nc3cnccc3n2C)cc1OC | - | 0 | - | 0 | 0 | 0
CCc1ccc(Nc2ncc3c(n2)CC(C)CC3=O)cc1 (stereo not drawn) | 0 | 0 | 0 | 107 | - | 0
C[C@H](CO)N1C[C@H](C)[C@@H](CN(C)CC2CC2)Oc2ccc(N(C)C)cc2CC1=O | 0 | - | 0 | - | 0 | -
Cc1ccc2c(c1)c1c(n2C)-c2[nH]ncc2CC1 | - | 0 | - | - | 0 | 41
COc1ccc2[nH]cc(C(=O)NCCc3ccccc3)c(=O)c2c1 | 0 | 0 | 0 | 0 | 0 | 0
C/C=C/c1ccc([C@H]2[C@@H](CO)N(C(=O)NCCC)[C@@H]2CNC(=O)C2CCC2)cc1 | 0 | - | 0 | - | 0 | -
Cc1noc(C)c1NC(=O)Nc1ccc2c(c1)C(=O)N([C@H](C)CO)C[C@H](C)[C@H](CN(C)C(=O)Nc1cccc3ccccc13)OCCCC[C@H](C)O2 | 0 | - | 0 | - | 0 | -
Cc1ccc(O)c(-c2cc(C(=O)Nc3cccnc3)[nH]n2)c1 | 0 | 0 | 0 | 214.6 | 87.3 | 60.4
Cc1nn(-c2ccc(N3CCCCC3)nn2)c(C)c1CCC(=O)Nc1cccc(F)c1 | 0 | 0 | 0 | 97 | 64 | 0
Cc1cccc(NC(=S)NNC(=O)c2sccc2C)c1 | - | 0 | - | 0 | 42.0 | -
Cc1noc(C)c1NC(=O)Nc1ccc2c(c1)C(=O)N([C@H](C)CO)C[C@H](C)[C@H](CN(C)Cc1ccc3c(c1)OCO3)O2 | 0 | - | 0 | - | 0 | -
O=C(NC(=S)NCc1ccccc1)c1ccccc1 | - | 104.3 | 0 | 0 | - | 0
C[C@@H]1CCCCO[C@@H](CN(C)Cc2ccc(C(F)(F)F)cc2)[C@@H](C)CN([C@@H](C)CO)C(=O)c2cc(NC(=O)Nc3ccccc3)ccc2O1 | 0 | - | 0 | - | 0 | -
Cc1nn2c(-c3ccc(F)cc3)ccnc2c1Cl | 0 | 0 | 0 | 0 | 0 | 0
CCCC(=O)Nc1ccc(C(=O)COC(=O)C2=COCCO2)cc1 | 0 | 0 | 0 | 0 | - | 0
C/C(=N\NC(=O)c1cc(-c2cccs2)nc2ccccc12)c1ccccn1 | 0 | 88 | 79 | 0 | 0 | 0
C[C@H](CO)N1C[C@H](C)[C@H](CN(C)C(=O)c2ccccc2)OCCCC[C@H](C)Oc2ccc(NC(=O)C3CCCCC3)cc2C1=O | 0 | - | 0 | - | 0 | -
CC(C)NC(=O)N(C)C[C@H]1Oc2ccc(NC(=O)Nc3ccc(C(F)(F)F)cc3)cc2CC(=O)N([C@@H](C)CO)C[C@H]1C | 63 | - | 0 | - | 0 | -
O=C(Nc1ccc2c(c1)nc1n2CCOC1)C1CCCCC1 | - | 0 | 0 | - | 53 | -
SMILES | EWS-Fli block | MITF TRPM1 inh | PAX8 reporter | MITF act | esBAF inh | Wnt act
C[C@@H]1CN([C@H](C)CO)S(=O)(=O)c2ccc(-c3cccc(F)c3)cc2O[C@@H]1CN(C)C(=O)C1CC1 | 0 | - | 0 | - | 0 | -
O=C(NCC[C@@H]1CC[C@@H](NC(=O)C2CCCC2)[C@H](CO)O1)c1cc(Cl)cc(Cl)c1 | 0 | - | 0 | - | 0 | -
COCC(=O)N(C)C[C@H]1Oc2cc(C3=CCCC3)ccc2S(=O)(=O)N([C@H](C)CO)C[C@H]1C | 0 | - | 0 | - | 0 | -
CC(=O)N(Cc1c(C)nn(-c2ccccc2)c1Cl)c1ccc(Cl)cc1 | - | 0 | 0 | 0 | 0 | 0
COc1ccc(-c2cn(Cc3ccc(C)cc3)nn2)cc1 | 0 | 0 | 0 | 86 | 79 | 0
CCOc1ccc(-c2nnc(-c3ccccc3)o2)cc1 | - | 0 | - | 0 | 0 | -
COc1ccc(/C=N/Nc2cc(C)nc3ccc(Br)cc23)cc1 | 0 | 99 | 95 | 0 | 0 | 0
C[C@@H]1CN([C@H](C)CO)C(=O)c2cc(NC(=O)Cc3ccccc3)ccc2O[C@@H](C)CCCCO[C@H]1CN(C)C(=O)c1ccccc1 | 0 | - | 0 | - | 0 | -
C=CCn1cc(/C=N/Nc2nc3ccccc3[nH]2)c2ccccc21 | 0 | 0 | 0 | 0 | - | 53
COc1ccccc1N1CCN(Cc2cc(Br)c(O)c3ncccc23)CC1 | 0 | 71 | 100 | 0 | 0 | 0
O=c1[nH]c(CN2CCN(c3ccc(O)cc3)CC2)nc2scc(-c3ccc(Cl)cc3)c12 | 60 | 0 | ? | 0 | - | 0
O=C(Nc1ccccc1O)c1c(O)c2c([nH]c1=O)CCCC2 | 0 | 0 | 0 | 0 | 85 | 0
Cc1noc(C)c1S(=O)(=O)Nc1ccc2c(c1)C(=O)N([C@@H](C)CO)C[C@H](C)[C@H](CN(C)S(=O)(=O)c1cccs1)OCCCC[C@@H](C)O2 | 0 | - | 0 | - | 0 | -
Cc1ccnc(Nc2nc(-c3ccccc3)cs2)c1 | 0 | 0 | 0 | 0 | 0 | 0
CCCNC(=O)N(C)C[C@H]1Oc2cc(C#Cc3ccccn3)ccc2S(=O)(=O)N([C@@H](C)CO)C[C@H]1C | 0 | - | - | - | 0 | -
COn1c(-c2ccccc2)nc2ccc(Cl)cc21 | - | 0 | - | - | 65.4 | -
O=c1cccc2n1Cc1cc3ccccc3nc1-2 | 0 | 0 | 0 | 0 | 53.5 | 38.7
O=C(CNc1cccc2ccccc12)N/N=C/c1ccc(OC(=O)/C=C/c2ccco2)cc1 | 0 | 0 | 0 | 0 | 0 | 0
CCC(=O)N1C[C@H](C)[C@H](OC)CN(C)C(=O)c2cc(NC(=O)Nc3cccc(F)c3)ccc2OC[C@H]1C | 0 | - | 0 | - | 0 | -
O=C(CN1CCN(Cc2ccc(Cl)cc2)CC1)N/N=C/c1cccc(F)c1 | 0 | - | 0 | - | - | 43
CCCCOc1ccc2ccccc2c1C=O | - | 0 | 0 | 0 | 73 | 0
C[C@H]1CCCCO[C@H](CN(C)C(=O)Nc2ccc(F)cc2)[C@@H](C)CN([C@@H](C)CO)C(=O)c2cc(NC(=O)Nc3ccc(C(F)(F)F)cc3)ccc2O1 | 0 | - | 84 | - | 0 | -
Nc1nc(N)c2sc3nc4c(cc3c2n1)CCC4 | - | 0 | - | 0 | 48 | -
CCOc1ccc(-c2nnc(-c3ccccc3)n2-c2ccccc2)cc1 | - | 0 | 0 | - | 0 | 59
COc1ccc(C(=O)CN2Cc3ccccc3C2=N)cc1 | 0 | 0 | 0 | - | - | 42
C[C@@H]1CN([C@@H](C)CO)S(=O)(=O)c2ccc(Br)cc2O[C@@H]1CN(C)Cc1ccc(C(=O)O)cc1 | 0 | - | - | - | 0 | -
